Each structure is given as a SMILES string.

For the assay, the target named is Calmodulin-1 (Homo sapiens) (UniProt P0DP23). The experiment in a line: calcium-bound CALM1 binders on microarrays, profiling panel, artefact control for SMM control-protein annotation, biochemical, small-molecule microarray, Cy5-labelled CALM1, plus calcium (AID 1112).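 Note: score merges spot fluorescence with signal to noise from triplicate slides.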 Conditions: Cy5-CALM1 binding fluorescence, higher = more signal.
`Oc1ccc2cc[n+](Cc3cccc(OC(F)(F)F)c3)cc2c1`: the composite z-score was -0.77. Regarding `CC1CC/C=C\[C@H]2OC34C=CCN(CCN5CCOCC5)C(=O)[C@H]3N(CCCCCO)C(=O)[C@@H]4C2C(=O)O1` (stereo partly specified), the composite z-score is -1.59. As to `C=C(C(=O)CC[C@@H](OC(=O)c1cccnc1)c1ccc(CO)o1)C(C)C`, the composite z-score is -0.835. On to `C=CCC(OC(C)=O)[C@@H]1[C@@H](N(Cc2cc3ccccc3o2)C(=O)c2cccc3ccccc23)c2cc(OCCCO)ccc2N1C(=O)Cc1ccc(OC)cc1` (stereo partly specified), for which the composite z-score turned out to be 0.344.

Take `C=CCN1C(=O)[C@]2(COC(c3ccc(OCCCO)cc3)=N2)Cc2ccccc21`: the composite z-score was found to be 0.0613. Consider `O=C(NCc1ccccc1)[C@@H]1c2ccccc2C(=O)N(C2CCCCC2)[C@H]1c1ccc(CO)cc1`, for which the composite z-score was -0.545. As for `[N-]=[N+]=NCc1ccccc1C[C@@]1(C(=O)NCc2ccccc2)N=C(c2ccc(OCCCO)cc2)O[C@@H]1c1ccccc1CN=[N+]=[N-]`, the figure is 0.924; as for `CCOC(=O)C=Cc1cccc(OC)c1O`, -0.551. Consider `CN(C)CCCC[C@@H]1NC(=O)[C@H]2C[C@@H](C(=O)NCCCCCNC(=O)CS)[C@@H](c3ccc(O)cc3)N2C1=O`, for which the composite z-score is 0.586. Turning to `COC(=O)[C@@]1(Cc2ccccc2)[C@H]2c3cc(C(=O)N(C)C)n(Cc4cc(F)c(F)c(F)c4)c3C[C@H]2CN1C(=O)c1ccccc1`, the composite z-score amounted to 0.449. Turning to `C=C(C)[C@@H]1CC=C(C(O)C2C=CC3C(=O)N(Cc4ccccc4)C(=O)C3N2n2cnnc2)CC1` (stereo partly specified), the composite z-score amounted to 0.3. As for `O=C(NCCN1CCOCC1)[C@@H]1c2ccccc2C(=O)N(Cc2cc(F)cc(C(F)(F)F)c2)[C@H]1c1ccc(CO)cc1`, the figure is 0.0296. For the molecule `O=C1O[C@H](c2ccccc2)[C@H](c2ccccc2)N2[C@H]1[C@@H](C(=O)NC[C@H](O)c1ccccc1)[C@]1(C(=O)Nc3ccc(C#CC4(O)CCCCCC4)cc31)[C@H]2c1ccccc1OCCO`, the composite z-score is 0.26. As for `C=C(/C(=C/C[C@@H](OC(=O)c1ccncc1)c1ccc(CO)o1)c1cc(C(=O)OC)ccc1OC)C(C)C`, the composite z-score is -0.0294.

`COc1ccc([Si](C)(C)[C@@H]2[C@@H](CCO)O[C@]3(C(=O)N(Cc4ccccc4)c4ccc(N(C=O)c5ccccc5)cc43)[C@H]2C)cc1`: the composite z-score stood at 0.841. As for `CCCCCCC#C[Si](O[C@H](c1ccccc1)c1cn([C@H](C)c2ccccc2)nn1)(C(C)C)C(C)C`, the figure is -0.455. `[N-]=[N+]=NCc1ccccc1[C@@H]1OC(c2ccc(OCCCO)cc2)=N[C@]1(Cc1ccccc1)C(=O)O`: the composite z-score was found to be 0.518.

Turning to `CCCC[C@@H]1C[C@H]1[C@@H](NC(=O)c1ccccc1)c1ccc(-c2ccccc2)cc1`, the composite z-score was determined as 0.596. As to `Cc1ccc(S[C@]2(C(=O)NCCN3CCOCC3)CC(=O)N(C3CCCCC3)[C@@H]2c2ccc(CO)cc2)cc1`, the composite z-score is -0.39. As for `CC(C)NC(=O)[C@@]1(c2ccc([N+](=O)[O-])cc2)CC(=O)N(C(C)C)[C@@H]1c1ccc(CO)cc1`, the figure is -0.56; as for `C=CCN1Cc2ccccc2C[C@@]2(COC(c3ccc(OCCCO)cc3)=N2)C1=O`, -0.583. For the molecule `COCCn1c(C(=O)N2CCCC2)cc2c1C[C@H]1CN(C(=O)c3ccccc3)[C@@](Cc3ccc(OC)cc3)(C(=O)OC)[C@@H]21`, the composite z-score turned out to be 1.33. Consider `C=C[C@@H](C)[C@@H](OC(=O)Nc1ccc(OC)cc1)c1ccc(O)c2ccccc12`, for which the composite z-score is -0.667. Regarding `COCCOC(=O)N1C(=O)[C@@]2(c3ccccc31)[C@H](C(=O)N1CCCCCCC1)[C@H]1C(=O)O[C@H](c3ccccc3)[C@H](c3ccccc3)N1[C@@H]2c1ccccc1OCCO`, the composite z-score was 1.43. As to `COCCn1c(C(=O)N(C)C)cc2c1C[C@H]1CN(C(=O)c3ccccc3)[C@@](Cc3ccc(F)cc3)(C(=O)OC)[C@@H]21`, the composite z-score was found to be 0.666. On to `CC(C)N1C(=O)c2ccccc2[C@](C)(C(=O)NCCCN(C)C)[C@@H]1c1ccc(CO)cc1`, for which the composite z-score was -0.0609. For `O=C1C2C=CC(C(O)c3ccc(-c4ccccc4)s3)N(Nc3ccccc3F)C2C(=O)N1c1ccccc1` (stereo unspecified), the composite z-score amounted to 1.24.

As to `CN1C(=O)C2C(C1=O)C1C=C(c3ccc(CO)cc3)C2C(C2CC2)N1Cc1sc2ccccc2c1Cl` (stereo unspecified), the composite z-score was 0.398. On to `CO[C@H]1O[C@H](CO)[C@@H](OC(=O)Nc2ccc3c(c2)OCO3)[C@H](OC(=O)Nc2ccc3c(c2)OCO3)[C@H]1OC(=O)Nc1ccc2c(c1)OCO2`, for which the composite z-score is -0.623. As for `C=CC[C@]1(C(=O)NCCN2CCOCC2)N=C(c2ccc(OCCCO)cc2)O[C@H]1c1ccccc1N=[N+]=[N-]`, the figure is -0.0083. As for `C=CCNC(=O)[C@@H]1[C@H]2C(=O)O[C@H](c3ccccc3)[C@H](c3ccccc3)N2[C@H](c2ccccc2OCCO)[C@@]12C(=O)N(C(=O)OCCOC)c1ccc(C#CCC(C(=O)OC)C(=O)OC)cc12`, the composite z-score is 1.01.

For the origin of these results see PubChem BioAssay.
